Results: PubChem BioAssay AID1159580 (chemical genetic matrix, 2015)
“And” between values parts separate entries of the source, which are not always exact repeats. Equal entries are not always repeated. About 2,000 (36%) of roughly 5,500 compounds were called active. Roughly 18% stayed inconclusive and do not appear here. Rule as the data show it: active = normalized growth mostly below about 0.91 (no sharp cut-off); inconclusive = no clear call, values can overlap the other calls; inactive = mostly above about 0.92. The list shows a part of the results.

Assay: chemical genetic growth profiling, strain panel (AID 1159580);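 also: tested at 20 µM; growth read once vehicle control cultures reached saturation at 30 °C; 1 = growth at the plate median or of vehicle wells; lower values mean less growth of the strain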
Conditions: growth OD

Measured: normalized growth

CC(C)NCC(O)c1ccc(O)c(O)c1 (stereo not given)
inactive: S. cerevisiae deletion strains, locus YJR075W, strain HOC1, stronger effect = lower value 1.01 and 1.02 | S. cerevisiae deletion strains, locus YKL009W, strain mrt4, stronger effect = lower value 0.979 | S. cerevisiae deletion strains, locus YKL068W, stronger effect = lower value 0.994 | S. cerevisiae deletion strains, locus YKL085W, strain MDH1 (second series), stronger effect = lower value 0.994 | S. cerevisiae deletion strains, locus YKL085W, strain MDH1, stronger effect = lower value 0.994 | S. cerevisiae deletion strains, locus YKL160W, strain elf1, stronger effect = lower value 0.966 | S. cerevisiae deletion strains, locus YKL190W, strain CNB1, stronger effect = lower value 0.996 | S. cerevisiae deletion strains, locus YKR001C, strain vps1, stronger effect = lower value 0.985 | S. cerevisiae deletion strains, locus YKR026C, strain gcn3, stronger effect = lower value 0.991 | S. cerevisiae deletion strains, locus YKR091W, strain srl3, stronger effect = lower value 0.996 | S. cerevisiae deletion strains, locus YLL001W, strain dnm1, stronger effect = lower value 0.955 | S. cerevisiae deletion strains, locus YLL026W, stronger effect = lower value 0.997 | S. cerevisiae deletion strains, locus YLL041C, strain sdh2, stronger effect = lower value 0.99 | S. cerevisiae deletion strains, locus YLR027C, strain aat2, stronger effect = lower value 1 | S. cerevisiae deletion strains, locus YLR039C, strain RIC1, stronger effect = lower value 1.08 | S. cerevisiae deletion strains, locus YLR058C, strain SHM2, stronger effect = lower value 1.01 | S. cerevisiae deletion strains, locus YLR102C, strain apc9, stronger effect = lower value 1 | S. cerevisiae deletion strains, locus YLR113W, strain HOG1, stronger effect = lower value 0.97 | S. cerevisiae deletion strains, locus YLR221C, strain rsa3, stronger effect = lower value 0.949 | S. cerevisiae deletion strains, locus YLR258W, strain gsy2, stronger effect = lower value 0.979 | S. cerevisiae deletion strains, locus YLR262C, strain YPT6 (second series), stronger effect = lower value 0.954 | S. cerevisiae deletion strains, locus YLR262C, strain YPT6, stronger effect = lower value 1.01 | S. cerevisiae deletion strains, locus YLR268W, strain sec22, stronger effect = lower value 1 | S. cerevisiae deletion strains, locus YLR320W, strain mms22, stronger effect = lower value 0.962 | S. cerevisiae deletion strains, locus YLR330W, strain CHS5, stronger effect = lower value 1.02 | S. cerevisiae deletion strains, locus YLR342W, strain FKS1 (second series), stronger effect = lower value 1.01 | S. cerevisiae deletion strains, locus YLR342W, strain FKS1, stronger effect = lower value 0.991 | S. cerevisiae deletion strains, locus YLR357W, strain rsc2, stronger effect = lower value 0.959 | S. cerevisiae deletion strains, locus YLR370C, strain arc18, stronger effect = lower value 0.977 | S. cerevisiae deletion strains, locus YLR371W, strain rom2, stronger effect = lower value 0.998 | S. cerevisiae deletion strains, locus YLR384C, strain iki3, stronger effect = lower value 0.996 | S. cerevisiae deletion strains, locus YLR418C, strain cdc73, stronger effect = lower value 0.986 | S. cerevisiae deletion strains, locus YML016C, strain PPZ1, stronger effect = lower value 1.01 | S. cerevisiae deletion strains, locus YML032C, strain rad52, stronger effect = lower value 0.989 | S. cerevisiae deletion strains, locus YML120C, strain ndi1, stronger effect = lower value 0.966 | S. cerevisiae deletion strains, locus YML124C, strain tub3, stronger effect = lower value 1 | S. cerevisiae deletion strains, locus YMR058W, strain fet3, stronger effect = lower value 0.991 | S. cerevisiae deletion strains, locus YMR078C, strain ctf18, stronger effect = lower value 1.01 | S. cerevisiae deletion strains, locus YMR125W, strain sto1, stronger effect = lower value 0.98 | S. cerevisiae deletion strains, locus YMR129W, stronger effect = lower value 0.991 | S. cerevisiae deletion strains, locus YMR205C, strain PFK2, stronger effect = lower value 0.971 | S. cerevisiae deletion strains, locus YMR223W, strain ubp8, stronger effect = lower value 0.99 | S. cerevisiae deletion strains, locus YMR231W, strain pep5, stronger effect = lower value 0.999 | S. cerevisiae deletion strains, locus YMR307W, strain GAS1, stronger effect = lower value 0.937 and 1.01 | S. cerevisiae deletion strains, locus YNL067W, strain RPL9B, stronger effect = lower value 1.01 | S. cerevisiae deletion strains, locus YNL071W, strain lat1, stronger effect = lower value 0.995 | S. cerevisiae deletion strains, locus YNL128W, strain TEP1, stronger effect = lower value 0.973 | S. cerevisiae deletion strains, locus YNL153C, strain GIM3, stronger effect = lower value 1 | S. cerevisiae deletion strains, locus YNL175C, strain NOP13, stronger effect = lower value 1.01 and 0.97 | S. cerevisiae deletion strains, locus YNL183C, strain NPR1, stronger effect = lower value 0.957 | S. cerevisiae deletion strains, locus YNL197C, strain WHI3, stronger effect = lower value 1.02 and 0.975 | S. cerevisiae deletion strains, locus YNL209W, strain ssb2, stronger effect = lower value 0.989 | S. cerevisiae deletion strains, locus YNL224C, strain SQS1, stronger effect = lower value 1 and 0.985 | S. cerevisiae deletion strains, locus YNL233W, strain BNI4, stronger effect = lower value 1.01 | S. cerevisiae deletion strains, locus YNL248C, strain rpa49, stronger effect = lower value 0.981 | S. cerevisiae deletion strains, locus YNL250W, strain rad50, stronger effect = lower value 0.985 | S. cerevisiae deletion strains, locus YNL271C, strain bni1, stronger effect = lower value 1 | S. cerevisiae deletion strains, locus YNL298W, strain CLA4, stronger effect = lower value 0.998 | S. cerevisiae deletion strains, locus YNL307C, strain MCK1, stronger effect = lower value 0.998 | S. cerevisiae deletion strains, locus YNL322C, strain KRE1 (second series), stronger effect = lower value 0.988 | S. cerevisiae deletion strains, locus YNL322C, strain KRE1, stronger effect = lower value 1.01 and 1 | S. cerevisiae deletion strains, locus YNR049C, strain mso1, stronger effect = lower value 0.995 | S. cerevisiae deletion strains, locus YNR052C, strain pop2, stronger effect = lower value 1 | S. cerevisiae deletion strains, locus YOL006C, strain TOP1, stronger effect = lower value 1.01 | S. cerevisiae deletion strains, locus YOL012C, strain htz1 0.826 | S. cerevisiae deletion strains, locus YOL147C, strain pex11, stronger effect = lower value 1 | S. cerevisiae deletion strains, locus YOR001W, strain rrp6, stronger effect = lower value 0.991 | S. cerevisiae deletion strains, locus YOR061W, strain CKA2, stronger effect = lower value 1.01 | S. cerevisiae deletion strains, locus YOR069W, strain VPS5, stronger effect = lower value 1.01 | S. cerevisiae deletion strains, locus YOR070C, strain gyp1, stronger effect = lower value 0.985 | S. cerevisiae deletion strains, locus YOR080W, strain dia2, stronger effect = lower value 0.992 | S. cerevisiae deletion strains, locus YOR083W, strain WHI5 (second series), stronger effect = lower value 0.998 and 0.969 | S. cerevisiae deletion strains, locus YOR083W, strain WHI5, stronger effect = lower value 0.981 | S. cerevisiae deletion strains, locus YOR106W, strain vam3, stronger effect = lower value 0.953 | S. cerevisiae deletion strains, locus YOR136W, strain idh2, stronger effect = lower value 0.997 | S. cerevisiae deletion strains, locus YOR144C, strain elg1, stronger effect = lower value 1 | S. cerevisiae deletion strains, locus YOR184W, strain ser1, stronger effect = lower value 1.01 | S. cerevisiae deletion strains, locus YOR231W, strain MKK1, stronger effect = lower value 0.952 | S. cerevisiae deletion strains, locus YOR265W, strain rbl2, stronger effect = lower value 0.996 | S. cerevisiae deletion strains, locus YOR270C, strain vph1, stronger effect = lower value 0.995 | S. cerevisiae deletion strains, locus YOR290C, strain snf2, stronger effect = lower value 0.939 | S. cerevisiae deletion strains, locus YOR316C, strain cot1, stronger effect = lower value 1.01 | S. cerevisiae deletion strains, locus YPL051W, strain arl3, stronger effect = lower value 0.967 | S. cerevisiae deletion strains, locus YPL055C, strain LGE1, stronger effect = lower value 1.01 | S. cerevisiae deletion strains, locus YPL078C, strain atp4, stronger effect = lower value 0.983 | S. cerevisiae deletion strains, locus YPL106C, strain sse1, stronger effect = lower value 0.929 | S. cerevisiae deletion strains, locus YPL240C, strain hsp82, stronger effect = lower value 0.976 | S. cerevisiae deletion strains, locus YPL241C, strain CIN2, stronger effect = lower value 0.994 | S. cerevisiae deletion strains, locus YPL256C, strain CLN2, stronger effect = lower value 0.99 | S. cerevisiae deletion strains, locus YPR119W, strain clb2, stronger effect = lower value 0.995 | S. cerevisiae deletion strains, locus YPR141C, strain kar3, stronger effect = lower value 0.992 | S. cerevisiae deletion strains, locus YPR163C, strain tif3, stronger effect = lower value 0.999 | S. cerevisiae deletion strains, locus YPR167C, strain met16, stronger effect = lower value 0.997 | S. cerevisiae deletion strains, strain wtn01, stronger effect = lower value 0.993 | S. cerevisiae strains, strain wild type, stronger effect = lower value 0.994
